Screening data (PubChem)
Hits are enriched below; roughly 4.2% of the tested compounds scored in any of these assays.
Sfp inh – blocks B. subtilis Sfp PPTase activity; Potency, µM, without a hit: largest response in the series, negative = inhibition, actives largely listed as inhibitors; AID 1490; Q9F4F7; Biochemical Sfp PPTase activity, qHTS; 310,000 tested, 3.5% active;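 note: the enzyme is Sfp with the accession as filed and its product quenches rhodamine fluorescence; 0% = enzyme reaction without inhibitor and -100% = no enzyme wells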
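Sfp 15 nM + cpd, 15 min RT; start w/ rhodamine-CoA 5 uM, BHQ-2-YbbR 12.5 uM (final); 50 mM Hepes pH 7.6, 10 mM MgCl2, 0.01% NP-40, 0.01% BSA; read 525/598 nm at 0 and 30 min.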
VDR inh – inhibitors of human vitamin D receptor; P11473; VDR-SRC2-3 peptide fluorescence polarization, 2 h; Potency, µM, without a hit: max response, negative = inhibition, usual class: inhibitors; 400,000 tested, 0.93% active
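Measured by FP: displacement of SRC2-3 coactivator peptide from VDR by library compounds, following a two-hour ambient incubation.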
PLK1 PBD block – blocks phosphopeptide binding to human PLK1 polo-box domain | P53350 | Potency, µM, inactives show max response, negative = inhibition, hits mostly inhibitors | 360,000 tested, 2.8% active | Plk1 PBD binding of FITC phosphopeptide, fluorescence polarization | AID 720504; note: series mostly up to about 57 µM; nearly all actives have a fitted effect of over 65% in size
12-LOX inh – ALOX12 (human) lipoxygenase inhibition; 580,000 tested, 1.1% active; purified 12hLO, xylenol orange hydroperoxide absorbance; P18054; Potency, µM (top dose mostly 108 µM), for inactives: top-dose activity change, negative = inhibition, most hits filed as inhibitors
Target sequence (P18054 whole entry, looked up): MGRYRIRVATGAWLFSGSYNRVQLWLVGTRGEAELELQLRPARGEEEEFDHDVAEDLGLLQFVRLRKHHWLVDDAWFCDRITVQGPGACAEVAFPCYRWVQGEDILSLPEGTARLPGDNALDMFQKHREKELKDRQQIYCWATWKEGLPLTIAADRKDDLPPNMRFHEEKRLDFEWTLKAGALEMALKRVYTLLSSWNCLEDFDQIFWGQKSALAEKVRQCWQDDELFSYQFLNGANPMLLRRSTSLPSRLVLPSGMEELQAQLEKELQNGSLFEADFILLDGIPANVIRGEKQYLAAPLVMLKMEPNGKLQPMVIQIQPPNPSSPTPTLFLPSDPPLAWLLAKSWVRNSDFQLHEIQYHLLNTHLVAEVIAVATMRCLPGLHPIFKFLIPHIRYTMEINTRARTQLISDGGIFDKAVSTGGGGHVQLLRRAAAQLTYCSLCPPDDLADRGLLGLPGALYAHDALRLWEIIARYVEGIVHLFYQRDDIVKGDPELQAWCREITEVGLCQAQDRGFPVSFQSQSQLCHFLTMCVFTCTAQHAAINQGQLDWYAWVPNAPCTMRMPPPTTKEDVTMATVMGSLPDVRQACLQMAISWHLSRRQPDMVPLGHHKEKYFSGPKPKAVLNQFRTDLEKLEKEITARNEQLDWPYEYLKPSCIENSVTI
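Hydroperoxide product was detected by ferrous iron/xylenol orange as the 573 to 405 nm absorbance ratio. Arachidonic acid at 40 uM (final) was turned over for 30 min at room temperature by 150 nM human 12hLO, pH 7.0 Hepes buffer, after 15 min compound preincubation.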
The depositor's hits bear a star; ? = inconclusive; / = no result shown; [ ] = remark or other dose. Calls come from the whole dose curve; as a rule, active = well fitted curve in the direction sought with a large enough effect; inconclusive = small, poorly fitted or top-dose-only effect, or another doubt; inactive = no such curve, though single readings can be large; an effect the other way counts as inactive or inconclusive. Unless noted, % is set by controls: 0 for no effect and ±100 for the full control effect; potency is the fitted concentration of half-maximal effect.

SMILES | Sfp inh | VDR inh | PLK1 PBD block | 12-LOX inh
CCOC(=O)c1c2c(n(Cc3ccccc3)c1C)C(=O)C(=O)c1ccccc1-2 | / | 50.1µM* | -6.6% | -18.2%
COc1ccccc1Nc1nc(-c2ccc3c(c2)CC(C)N3S(C)(=O)=O)cs1 (centres undefined) | / | / | / | 39.8µM*
CCC(CC)c1nnc(NC(=O)CN2C(=O)c3ccccc3C2=O)s1 | -9.9% | 5.1% | -18.0% | -14.9%
COc1ccc(-c2cc(C(F)(F)F)nc(S(=O)(=O)CCC(=O)Nc3ccc(C)cc3)n2)cc1 | / | / | / | 14.0%
NCCCC[C@@H](C(=O)NCCCCCCCCCCC(=O)N1CCNCC1)n1cc(CCO)nn1 | / | -17.2% | -11.4% | ?
Cn1cc(-c2nc3cnc(N4CCNCC4)nc3n(Cc3ccc(F)cc3)c2=O)c2ccccc21 | 20µM* | 49.3% | / | -9.0%
COc1ccc2oc(-c3ccc(C)c(NC(=O)c4ccc(-c5ccccc5[N+](=O)[O-])o4)c3)nc2c1 | / | -12.5% | / | -8.3%
C1CSC2(N1)C1CC3CC2CC(C1)C31NCCS1 (centres undefined) | 20µM* | -21.9% | -5.6% | ?
COc1ccc(C(=O)NNC(=O)C2CCCO2)cc1 (centres undefined) | 22.7% | ? | 26.7µM* | -4.0%
Clc1ccccc1-c1ncc2ccccn12 | -56.9% | -0.4% | -10.5% | 22.4µM*
CCOC(=O)CNS(=O)(=O)c1ccc(C(=O)O)cc1 | 11.0% | -4.4% | -19.4% | -17.2%
Cc1nc(-c2ccc(F)cc2)sc1CCNC(=O)c1cccs1 | / | 1.3% | / | -16.3%
NNC(=O)CSCc1nc(-c2ccc(Cl)cc2)cs1 | 11.9% | -18.7% | -7.3% | 215.7%
COc1ccccc1/C=C/C=c1\sc2nc(=O)c(Cc3ccccc3)nn2c1=O | 56.2µM* | ? | ? | ?
CCc1ccc(-c2nc(CS(=O)CC(=O)NCCN3CCCCCC3)c(C)o2)cc1 (centres undefined) | -7.9% | -6.7% | -22.6% | ?
C#CCOCCOCCOCCNc1nc(N2CCN(C(=O)[C@H](CCCCN)n3cc([C@@H](N)[C@H](C)CC)nn3)CC2)nc(N2CCN(C(=O)[C@H](CCC(=O)O)n3cc([C@@H](N)CCSC)nn3)CC2)n1 | / | -1.2% | -6.9% | ?
O=C(/C=C/c1cccnc1)c1cccc(O)c1 | ? | ? | -13.1% | 8.91µM*
O=c1c(-c2cccs2)nc2cnc(N3CCNCC3)nc2n1CCc1ccccc1 | ? | 124.0% | / | ?
CCOc1ccc(C(=O)CCC(=O)N(CC)CC(=O)NCc2cccs2)cc1 | / | -6.4% | -7.2% | ?
COc1ccc([N+](=O)[O-])cc1N(CC(=O)N1CCN(Cc2ccccc2)CC1)S(C)(=O)=O | 9.8% | 50.1µM* | 11.9µM* | 2.3%
S=C(NCc1cccs1)Nc1ccccc1 | -5.0% | -10.5% | -8.7% | -22.2%
CCN1CCCC1CNC(=O)c1ccc2c(c1)NC(=O)/C(=C\c1ccc(C)cc1)S2 (centres undefined) | 50.1µM* | 14.3% | -13.9% | ?
CCC1=NS(=O)(=O)c2cc(NC(=O)C3CC3)ccc2N1CC(C)C | / | / | / | 21.6%
CC(C)NC(=O)C1COc2ccccc2O1 (centres undefined) | 3.1% | -21.9% | -11.8% | -10.0%
COc1ccccc1NC(=S)NC(=O)/C=C/c1ccco1 | ? | ? | ? | 39.8µM*
SMILES | Sfp inh | VDR inh | PLK1 PBD block | 12-LOX inh
COc1cccc(CNC(=O)c2sc3nc(C)cc(C)c3c2-n2cccc2)c1OC | / | -12.9% | / | ?
N#C/C(=C(/O)CN1CCCC1)c1nc(-c2ccccc2)cs1 | 31.6µM* | 4.7% | -0.2% | 0.7%
Cc1nc(C#N)c(N/N=C/c2c(F)cccc2Cl)o1 | 3.2% | 79.4µM* | -9.7% | 4.1%[57.4 µM]
S=c1[nH]c(-c2ccc(Cl)cc2)cs1 | 11.2µM* | ? | 9.47µM* | ?
O=C(C1CC1)N1CCOc2ccc(CN3CCc4ccccc4C3)cc2C1 | / | / | / | 50.1%
O=[N+]([O-])c1ccccc1CN1CCN(Cc2ccccn2)CC1 | 50.1µM* | 9.6% | 16.8µM* | -27.4%
Cc1cc(C)cc(OC(C)C(=O)Nc2ccccc2C(=O)NCc2cccnc2)c1 (centres undefined) | 35.5µM* | -20.0% | -8.1% | ?
COc1cccc(CNCCNC(=O)c2ccco2)c1OC | ? | -12.8% | 18.9µM* | 0.0%
c1ccc(N2CCN(Cc3ccc4c(c3)OCO4)CC2)nc1 | / | -7.2% | 1.3% | ?
N#Cc1cccc(NC(=O)C2CCCN2c2ncnc3ccccc23)c1 (centres undefined) | / | / | / | -3.7%
Cn1nnc(NC(=O)c2ccco2)n1 | 18.9% | 23.1% | -0.5% | -1.3%
CCOC(=O)c1sc(NC(=O)CCCC(=O)O)c(C#N)c1C | / | / | / | 6.31µM*
CCC(C(=O)OCC(=O)NC(=O)c1ccccc1)c1ccccc1 (centres undefined) | / | -13.5% | -1.1% | -3.0%
Cn1c(=O)c2[nH]c(-c3ccccc3Cl)c(O)c2n(C)c1=O | ? | -2.6% | -10.7% | 0.1%
CC(=O)CC1OC(=O)C(Br)=C1NCc1ccccc1 (centres undefined) | -10.2% | ? | 26.7µM* | -24.9%
CCOc1nc(N2CCOCC2)nc(C)c1[N+](=O)[O-] | 5.6% | -9.5% | 29.9µM* | 1.5%
COC(=O)[C@]1(C)N[C@H](CN(C)C(=O)c2ccc(C(C)(C)C)cc2)[C@@H]2C(=O)N(Cc3ccccc3)C(=O)[C@@H]21 | / | -4.3% | -1.5% | ?
C(=C\c1ccco1)/c1ccc2ccccc2n1 | 50.1µM* | -1.3% | -14.7% | 39.8µM*
CC(=O)OC1CC[C@]2(C)C(CC(OC(C)=O)[C@@]3(C)C4=CC(=O)OC(c5ccoc5)[C@]4(C)CCC23)C1(C)C (some centres undefined) | 0.3% | 25.1µM* | / | /
CCN1CCc2nc(NC(=O)c3ccccc3)sc2C1 | -8.6% | -4.2% | 0.4% | 153.8%
COc1cc(OC)cc(C(=O)N2CCN(Cc3ccccc3[N+](=O)[O-])CC2)c1 | 50.1µM* | 1.1% | ? | ?
O=S1(=O)CCOC[C@H](CC2CCCCC2)N1Cc1ccccc1 | 8.4% | -1.7% | 0.4% | 26.6%
COCCNC(=O)CNC(=S)N(Cc1ccccc1)Cc1cccnc1 | 18.9% | -10.6% | -1.6% | 8.4%
N[n+]1cccc2ccccc21 | / | / | / | 17.8µM*
COC(=O)CSc1nc(-c2cccs2)ccc1C#N | 39.8µM* | -13.1% | ? | ?
SMILES | Sfp inh | VDR inh | PLK1 PBD block | 12-LOX inh
CC(C)C(=O)Nc1ccccc1I | / | / | / | -6.8%
COc1ccc(N)c2c1C(=O)c1ccccc1C2=O | -6.2% | ? | -0.7% | 11.1%
COc1ccc(OC)c(NC(=O)CSc2nnc(-c3ccco3)n2-c2ccc(C(=O)O)cc2)c1 | 56.2µM* | 5.3% | -12.2% | -4.4%
Cc1ccc(NC(=S)/C(C#N)=C2/Nc3ccccc3S2)cc1 | / | / | 26.7µM* | 12.6µM*
Cc1ccccc1OCC(=O)N(Cc1ccc(N(C)C)cc1)CC1CCCO1 (centres undefined) | / | 4.4% | / | -11.8%
Cc1nnc2sc(SCc3ccc(Br)cc3)nn2c1=O | 13.0% | -1.1% | -6.4% | 2.0%
O=S(=O)(c1ccc(Br)s1)N1CCN(c2ccc(F)cc2)CC1 | 50.1µM* | -12.6% | -4.6% | -18.9%
